High-throughput results deposited in PubChem BioAssay by Paczesny and Yang Labs, IUPUI and University of Michigan.
The sample as a whole holds a higher share of hits than the screen did.
ST2 IL33 inh – IL1RL1 inhibition; Q01638; AlphaLISA ST2-Fc/biotin-IL-33 interaction, 1 h; inhibition, % for hits at 17 µM; actives 2.3% (n = 78,000); AID 1259354; in the data active = inhibition above about 30%
Target sequence (Q01638 whole entry, looked up): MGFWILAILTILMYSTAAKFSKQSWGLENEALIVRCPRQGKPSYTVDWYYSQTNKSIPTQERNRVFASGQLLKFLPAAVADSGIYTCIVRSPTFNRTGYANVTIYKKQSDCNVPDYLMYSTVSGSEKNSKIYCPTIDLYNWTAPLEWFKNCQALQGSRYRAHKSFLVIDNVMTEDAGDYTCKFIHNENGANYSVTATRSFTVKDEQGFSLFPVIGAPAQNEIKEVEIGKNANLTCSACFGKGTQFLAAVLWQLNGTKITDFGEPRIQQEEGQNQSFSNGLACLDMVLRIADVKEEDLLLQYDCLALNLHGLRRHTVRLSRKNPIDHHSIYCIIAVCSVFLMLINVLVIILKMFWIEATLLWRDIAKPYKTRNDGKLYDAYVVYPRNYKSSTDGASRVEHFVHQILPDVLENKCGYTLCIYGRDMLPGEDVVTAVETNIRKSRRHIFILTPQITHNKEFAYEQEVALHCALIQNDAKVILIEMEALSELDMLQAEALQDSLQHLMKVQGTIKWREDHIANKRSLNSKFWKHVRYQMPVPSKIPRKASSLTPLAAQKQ
Each line names hits and unclear results; the compound was inactive in the other large screens.

Cc1cccc(OCC(=O)Nc2cccc(-c3nc4ncccc4o3)c2)c1	none
COc1ccc(N2C(=N)S/C(=C\c3ccccc3[N+](=O)[O-])C2=O)cc1	ST2 IL33 inh 36.0%
Cc1nc(C(C)C)cc(N(C)Cc2cc(-c3ccncc3)no2)n1	none
COc1ccc(C2CC(c3ccc(Br)cc3)=NN2S(=O)(=O)c2ccccc2)cc1 (stereo not drawn)	ST2 IL33 inh 34.0%
COc1ccccc1CNc1ccc([N+](=O)[O-])cn1	none
NC(=O)c1ccccc1NC(=O)c1cccc(I)c1	none
Cc1cc(C(F)(F)F)c(C#N)c(SCC(N)=O)n1	none
O=C(c1cccn2c(=O)c3c4c(sc3nc12)CCCC4)N1CCN(c2cccc(Cl)c2)CC1	none
Cc1c(N=Cc2cc([N+](=O)[O-])ccc2N2CCCCC2)c(=O)n(-c2ccccc2)n1C	ST2 IL33 inh 44%
Cc1ccc(-c2[nH]c3ccccc3c2C(C[N+](=O)[O-])c2ccco2)cc1 (stereo not drawn)	none
COc1ccc(-n2ccc3ccccc32)cc1	none
CCOc1cc(C(=O)Nc2ccc(N(C)C(C)=O)cc2)cc(OCC)c1OCC	none
O=C1CC(c2ccccc2)CC2=C1C(c1ccccc1Br)Nc1ccccc1N2 (stereo not drawn)	none
CCOc1ccccc1N1C(=O)CC(Nc2ccc(N3CCOCC3)cc2)C1=O (stereo not drawn)	ST2 IL33 inh 51%
CN(C)c1ncnc2c1CCN(S(=O)(=O)c1cccc3nsnc13)C2	none
CC(=O)Nc1ccc(NC(=O)CC(c2ccccc2)c2ccccc2)cc1	none
O=C(NCc1cccs1)c1cc(-c2ccc(Br)s2)nc2ccccc12	none
COc1ccc(C2=NN(S(=O)(=O)c3ccccc3)C(c3ccc(Br)cc3)C2)cc1 (stereo not drawn)	none
COc1ccc(NC(=O)COc2ccccc2)c([N+](=O)[O-])c1	none
N#Cc1cc([N+](=O)[O-])cnc1Sc1ccccc1	ST2 IL33 inh 32%
Cc1c(N=Cc2ccc([N+](=O)[O-])o2)c(=O)n(-c2ccccc2)n1C	none
COc1cccc(/C=C2/C(=O)NN(c3ccc(C)c(Cl)c3)C2=O)c1OCC#N	none
CCc1ccc(NS(=O)(=O)c2ccc(OC)c(OC)c2)cc1	none
Cc1ccnc(NC(=O)C2CC(=O)N(c3ccc(F)cc3)C2)c1 (stereo not drawn)	none
COc1ccc2nc3oc(C(=O)N4CCCC(C)C4)cc3cc2c1 (stereo not drawn)	none
c1ccc(CCn2c3ccccc3c3nnc(SCCN4CCOCC4)nc32)cc1	none
Oc1oc(-c2ccc(Br)cc2)nc1C=Nc1ccc(Cl)cn1	ST2 IL33 inh 42%
COc1cccc(NC(=O)/C(C#N)=C\c2cn(Cc3ccc(C)cc3)c3ccccc23)c1	ST2 IL33 inh 30%
CCn1nc(CO)c2c1CCN(Cc1cc3n(n1)CCCNC3)C2	none
CN(C)c1ccc(/C=C/c2nc3ccccc3c(=O)n2CCCO)cc1	none
N#C/C(=C\c1ccccc1[N+](=O)[O-])c1nc(-c2ccccc2)cs1	ST2 IL33 inh 50%
CCSc1nnc(NC(=O)CN2CCC(O)(c3cccnc3)CC2)s1	none
COc1cc(/C(C#N)=C/c2ccccc2F)c([N+](=O)[O-])cc1OC	none
O=S(=O)(Nc1ccc(Br)cc1)c1cccc2nsnc12	none
CC(=O)Oc1ccc2c(=O)c(Oc3ccccc3)coc2c1C	none
COc1ccc(Cl)cc1NC(=O)CCS(=O)(=O)c1ccc(Br)s1	none
COC(=O)c1nnn(CC(=O)Nc2ccccc2)c1C(=O)OC	none
Cc1nc2c(c(=O)n1C)CCN(C(=O)Nc1ccc3c(c1)OCO3)CC2	none
CCOc1ccccc1NC(=O)c1ccccc1C	none
CCn1cc(C(=O)N2CC(C)CC(C)C2)c(=O)c2cc(S(=O)(=O)N3CCCCC3)ccc21 (stereo not drawn)	none
Cc1nc(C)c(CC(=O)N(C)C(C)c2ccccn2)s1 (stereo not drawn)	none
CC1CCCC(C)N1C(=O)c1ccc(Br)cc1 (stereo not drawn)	none
Clc1ccccc1C1CCN(Cc2ncc[nH]2)C1 (stereo not drawn)	none
CC(=O)c1ccc(N2CN=c3s/c(=C\c4ccc(I)o4)c(=O)n3C2)cc1	none
Cc1nc(CCC(=O)N2CCCC(CCc3ccc(F)c(F)c3)C2)n[nH]1 (stereo not drawn)	none
Cc1ccc(C2=N/C(=C\c3ccc([N+](=O)[O-])cc3)C(=O)O2)cc1[N+](=O)[O-]	none
CN1CCN(Cc2ccc(OCc3ccccc3)cc2)CC1	none
COc1ccc2nc3oc(C(=O)Nc4ccc5c(c4)OCCO5)cc3cc2c1	ST2 IL33 inh 36.0%
CCCc1[nH]ncc1C(=O)N1CCC2(CN(C)C(=O)O2)C1 (stereo not drawn)	none
CCOc1ccc(NC2=CC(=NS(=O)(=O)c3ccccc3)c3ccccc3C2=O)cc1	ST2 IL33 inh 77%
COc1cccc(NC(=O)/C(C#N)=C\c2cn(Cc3cccc(C)c3)c3ccccc23)c1	ST2 IL33 inh 33%
COc1ccc(C2=NN(C(=O)CCC(=O)O)C(c3ccc(Cl)cc3)C2)cc1 (stereo not drawn)	none
Cc1cccc(Nc2nc(O)c(C3=c4cc(Br)ccc4=NC3=O)s2)c1C	ST2 IL33 inh 42.0%
COc1cccc(C(=O)Nc2c3c(nn2-c2cccc(Cl)c2)CS(=O)C3)c1OC (stereo not drawn)	none
COc1ccc(NC(=O)C(C)N(c2ccccc2)S(C)(=O)=O)cc1Cl (stereo not drawn)	none
CN(C)c1ccc(/C=C/c2nc3ccc(I)cc3c(=O)n2C)cc1	ST2 IL33 inh 42%
COc1ccccc1C(CC(=O)O)c1ccco1 (stereo not drawn)	none
CC(=O)Nc1cc(C)c2c(=O)oc3ccccc3c2n1	none
COc1ccccc1NC(=O)N1C[C@@H]2C[C@H](C1)c1ccc(-c3ccccc3CN3CCOCC3)c(=O)n1C2	none
CC1(C(=O)NC2CCCC2)CCC(=O)N1Cc1ccc(F)cc1 (stereo not drawn)	none
Cc1cccc(CSc2nnc3sc4ccccc4n23)c1	none
CCCOc1ccc(C(=O)Nc2cc(Cl)ccc2Cl)cc1	none
NCCCCCC(=O)O	none
Cc1ccccc1SC1CCN(C(=O)c2cn(CC3CCCO3)nn2)CC1 (stereo not drawn)	none
COc1ncc(-c2cc(NCCN(C)C)nc3[nH]ccc23)c(OC)n1	none
CCc1ccccc1NC(=O)CSc1nc2ccccc2c(=O)n1CCc1ccccc1	none
O=C(Nc1ccc([N+](=O)[O-])cc1)c1cc2ccccc2o1	none
CCCNC(=O)c1cnn2c(C)c(Cc3c(F)cccc3Cl)c(C)nc12	none
COc1ccccc1N1CCC(N2CCCC(N3CCc4ccccc4C3)C2)CC1 (stereo not drawn)	none
Cc1ccc(S(=O)(=O)N2CCN(c3nc(C)cc(N4CCOCC4)n3)CC2)cc1	none
COc1ccc(NC(=O)C(Cl)(Cl)Cl)c([N+](=O)[O-])c1	ST2 IL33 inh 34%
CN(C)c1ccc(C2SCCN2C(=O)c2ccc([N+](=O)[O-])cc2)cc1 (stereo not drawn)	ST2 IL33 inh 30%
Cc1ccc(-c2noc(CCC(=O)N3CCC(C)CC3)n2)cc1	none
O=C(Nc1ccc(F)cc1)C12CC3CC(CC(C3)C1)C2	none
O=C(c1cc2ccccc2oc1=O)N1CCc2c([nH]c3ccccc23)C1c1ccccn1 (stereo not drawn)	none
CCOc1ccc(NC(=O)c2ccccc2Br)c([N+](=O)[O-])c1	ST2 IL33 inh 36.0%
CC1CCN([C@@H]2[C@H](O)[C@H](CO)O[C@@H]2CNC2CCN(C)CC2)CC1	none
Cc1cc(NC(=O)Cc2c(C(=O)O)[nH]c3ccccc23)no1	none
COc1cc(C=O)ccc1OCCCOc1ccccc1C(=O)O	none
CC(C)(C)C(=O)Cn1c(=O)n(-c2ccc(F)cc2)c(=O)c2sccc21	none
O=C1NC(=O)/C(=C\c2cccc([N+](=O)[O-])c2)S1	none
Cn1cc(SCC(=O)N2CCCC2)c2ccccc21	none
COc1ccc2cc3cc(C(=O)Nc4ccc(OC)c(OC)c4)oc3nc2c1	none
O=C(Nc1ccc(N2CCCC2)cc1)c1ccccc1F	ST2 IL33 inh 68%
COC(=O)c1ccc(CSc2nc(C)cc(C)n2)cc1	none
CCc1ccc2c(c1)C1(NN=C(c3ccc(C)cc3)S1)C(=O)N2 (stereo not drawn)	ST2 IL33 inh 45%
